From PubChem BioAssay AID1508600 (Functional Genomics Laboratory (NCATS/FGL), 2020)
The whole screen tested about 53,000 sequences, of which about 3,700 (7%) were called active. This is one part of a sample in which actives are shown more often than they occur. Unmarked numbers belong to inactive results.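 Rule for the calls: active = gene knockdowns whose robust z-score for IL-1 alpha signal is at least 2 or at most -2, so actives lie on both sides; inactive = the rest.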

test: Components of the Cytosolic LPS Sensing Pathway: Gene Identification via Genome-wide siRNA Screen; details: RAW264.7 macrophages, IL-1a HTRF, actives lie on both sides, screened at 100 nM (by protocol), cells primed 5 h with Pam3CSK4 first;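 note: robust z of the log signal after scaling to non-targeting control siRNA wells of the plate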
Summary of the method: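 Read-out: IL-1a HTRF on supernatant, divided by plate negative-control median ×100, log-transformed and converted to robust z-score. Cells were RAW264.7 given 100 nM siRNA, Pam3CSK4-primed 5 hours, then LipidA-transfected 24 hour.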

Sequence | z-score
GGAGGACAACAAGUACUGCTT against Smap1 | -1.08
GCGUUUCACGUACCUUCCUTT against Nfatc1 | 1.22
GGGCAAUGUUUGUCACUAATT against Akr1b10 | 1.55
CCAUAUAGCCUCAAAAUCGTT against Acat2 | -0.395
GGUUAAGCAGAAAUUAAGATT against Supt20 | -0.551
GGCAACAGACAAACAGCCGTT against Ugcg | -1.54
CCUAUGUCACUAAGGCACGTT against Nudt13 | 0.482
GACAAGGUGCCAUACCAUUTT against Olfr351 | -0.373
GGAAUUCCACCUAAAAUUGTT against Ttn | 1.32
CCUAAAUUUGACUGUGCCUTT against Nudt10 | 2.13 (active)
CGUGGAGAUCAUCCACUCATT against Inf2 | -2.44 (active)
GCAAGUGACGGUUUAUCUGTT against Las1l | -1.68
GGAGACUGUAGACUUAAAGTT against Rnf25 | -1.24
GGAUCUCUAUAGCAUCGUGTT against Col18a1 | 0.249
GGCGCAUUAGCAGAGACUGTT against Mrps5 | 4.17 (active)
GGAAGUGCUGCACAUACUATT against Bnc2 | -0.525
GCCAACAUGUAUCAAAGCUTT against Rpgr | -1.11
GCACGUACUGUUCUAGAAGTT against Kcng4 | 1.48
GGUAAUGAUCCAUUCACCATT against Ly75 | -1.47
CAAGUACAAGCAGUUGACCTT against BC061237 | -0.0958
GGAAUAUUGUGGCCUUAUATT against Bnip3 | 0.489
GGCUUUUGACUUUACCCUATT against Acy3 | -1.3

Sequence | z-score
GGCCAUUCUUUGUCACCCATT against Os9 | -2.87 (active)
CCCACCUUAUGGGACAAAATT against Hlf | 2.05 (active)
GGAUCUUCAGGAAAACAGATT against Fam181b | -0.955
GCGCAAUAUAGAGUCAUCATT against Rnls | -2.83 (active)
GGACUAAGCAAUCUCUUUUTT against Gspt2 | 0.81
GGAAUAAAGCUCAUCUACGTT against Slc43a2 | 2.09 (active)
GGUCCCUUGAUGUCGAUUATT against Stt3b | -1.15
GGUUAAGUUACUAACCCAGTT against 4931406C07Rik | 1.01
GGCUUCCUCCACUCUUUCCTT against Rhbg | -1.81
GGUUGGAAAUUGGACAGGATT against Col6a3 | 2.22 (active)
CGCAUCAUAUUCUGAUUCCTT against Rmnd5b | 0.138
GGCAAAUCCCGUUCACUGATT against Magel2 | -1.08
GGAUCUCUCUUUCCUCCUCTT against Gli1 | 0.0792
GGAUAUGCUGAGGUGGUGGTT against Cpsf7 | -1.07
CCGUUUCAUUUCAGGGAGGTT against Phf1 | 0.307
UUCACUGUAAGAAUUGUCUTT against Vmn1r93 | -2.11 (active)
GGCUGUUCUCUAGAUGAAUTT against 1810065E05Rik | -1.54
GGCAUUGAAUUACUUACAUTT against Slk | 2.46 (active)
GGAGUGAAGGGUCAUCCAGTT against Col9a2 | 5.07 (active)
GCCCUACUAAGUCAAUUAATT against 1700055D18Rik | 0.248
GGCCAUCCGCAUUUUUUCCTT against Mex3b | -0.34
GGUCACCAAGCAACACAAUTT against Fen1 | 2.56 (active)

Sequence | z-score
GGCCAUGCCUUUGUAUGCUTT against Tbc1d25 | -0.155
CGAGAUGUGUGUUAAAGGATT against Utp23 | 0.934
GGCUUUCACGCUUUGACAATT against Ap1m2 | 0.209
GGAUGAAAGUCCUGGACAGTT against Gli3 | 5.97 (active)
ACUGUCAUGCACCCUAAAGTT against Olfr132 | 0.369
CCUUGUAUGGAGAUAUUCCTT against Aph1b | -0.573
GGAUGAAAGAAAAGAAACUTT against Hoxd11 | -0.335
GGCUGUUUUCUAUCCUAGGTT against Cd207 | -2.82 (active)
GCAGAGCGGGAUUUCAUUCTT against Sh3glb2 | -1.23
CCAUCGUAUUUAACCACAUTT against Dtymk | 0.206
GGAAAUAGAAGACCAGUUUTT against Srsf3 | -1.43
GGUGCUGUAUUUGAUGUUATT against Nudt6 | 0.544
GGAAAUGCUGCCAUUGUUATT against Aldh3a2 | 0.333
CCUAGGGACAUUGGUUAUUTT against Sema4f | 2.16 (active)
GGGAAGGGAUCCUAUAUUUTT against Lsm12 | 0.158
CCUAUAACUCCAAGGAUACTT against Lexm | 0.628
GGGACUUCAGACAGUUAUCTT against Ess2 | 1.69
CCUUAUAGCAUAAGCUUUATT against Olfr768 | 2.04 (active)
GGACUUUUUCAAAGGUUUUTT against Eif4g3 | 2.37 (active)
GGCUCAAGUAUGAGUCUCATT against Calhm2 | 0.73
GGCCAAAGUACUUUGUUCCTT against Pdpr | 3.63 (active)
GGAAGCCAAAGAGAAACAATT against Ighmbp2 | -0.0223

Sequence | z-score
GGAUGUGUUAUCGGUGCUCTT against Mup21 | -0.303
GGAGUUGUGGAAUUCUCUATT against Extl2 | -1.3
UCCUAGAGUCAUCAUCAUATT against A530064D06Rik | -0.44
GGAUGUGAAAUUCAAGCUUTT against Dhx34 | -0.457
GAAUCGGAGGACAAAAUACTT against Emx1 | 0.368
CGAUAAAAGACCCAAAUUATT against Emx2 | 1.86
CCACUAUGUUCUCUGGAUATT against Llgl1 | -0.218
GCUAUUUGACUUGUUGUAATT against Rab30 | 0.269
GGAGCUAGUAUGUUCAACATT against Ubqln1 | -0.942
GCUACCAGGAUAGCGAAACTT against P2rx2 | 0.826
GGGUUUGAUUCAUCAAAAATT against Peli1 | 0.314
CCUCUCAGAUGGUAUAUAATT against Olfr520 | -2.14 (active)
CCUGAAGAAAGAAUCCCUATT against Nobox | 0.241
GGAUUGCCCUGUUGUGGUGTT against Snx17 | -0.227
CCGUUAAGUAGCUGGAAGATT against Ubl4b | 0.488
GGCAGUAUCAAAGAAAUUGTT against Rps6ka3 | 3.43 (active)
GGCCAGAAUGUAUAAAGCUTT against Mboat7 | -1
GCCUUGUUGUGUUGGCUUATT against Olfr1111 | 0.549
GGAGACAUGGACCAUGGCUTT against Mapt | 0.37
GGUUUAACUUUAAUGAUGGTT against Cacna1e | -1.39
CGCAUGAUAACUAGAGAAUTT against Slitrk3 | -0.269
GGCCAGCAAUAAAACUGUCTT against Max | -0.326

Sequence | z-score
GGACCAGCACAUGUGGAUUTT against Olfr547 | 0.31
GCAAAUAGGGAGGUUCCUGTT against Ypel1 | 1.47
GGUGAAAUGGAUCGUCCUCTT against Nme8 | -0.926
CCCUGUAUAUAUUUGCUGATT against Clca3a2 | 2.78 (active)
GGAAUUGAAGGGUACUUAATT against Fam111a | -1.97
GGCAAAAUUAGCAUCAAAGTT against Slc22a3 | 0.577
AUGCUUUGAUCAGUAUGAATT against Vmn1r188 | -2.38 (active)
GGGUCACAGAGGUUACCCATT against Col2a1 | 1.25
GUACUAGUGGUGACUGCAUTT against Olfr462 | -0.0789
GGGAUGGCCAUAGAACAGATT against Echdc2 | -0.211
CGCAUACUGAUGAUAACUATT against Zfp317 | 2.12 (active)
GCGAAUCCACUUAAUUCGATT against Abhd4 | 1.35
CGCAAGAUACCAACACUUATT against Flad1 | -0.487
CGAAAGGUCAAAUUAACAGTT against Serpinb5 | 1.23
GCUAGGUAUACAGCCAAAGTT against Spryd4 | -0.699
GGUUAUAAAACUAUGGAACTT against Map2k5 | 0.133
GGCCUACAGCUGGAAAGAATT against Chrm1 | 0.418
GGAAGAAGAUAAAGAGAAATT against Gtf2a1 | 1.09
GCUAUGUAACACACCGCUGTT against Ticam1 | -1.24
CCGUAUGAACGUGUGAUAATT against Rasef | 0.142
